{"source": "the supplement of paper PMC11417369", "note": "Whole data set: some 25,000 sequences, median “ln(normalized median fluorescence intensity)” near 7.1, cut for the highest 2% near 10. This excerpt belongs to a sample that is enriched for the highest values.", "data": [{"tested_on": "PfSIP2 AP2 domain 1 (GST-tagged)", "experiment": "gcPBM binding intensity (ln(normalized median fluorescence intensity)); higher = stronger DNA binding", "in_short": "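GST-fused DNA-binding domains of P. falciparum, expressed in E. coli, were applied at about 25 μg on average for 1 h to an Agilent 4 × 180k array of primer-extended double-stranded 36-bp intergenic genomic probes and negative controls. Binding intensity is the highest Masliner-normalised natural-log median intensity across replicate spots of either probe orientation, measured with Alexa488 anti-GST antibody and a 488 nm scan.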", "values": [{"sequence": "TACAATATATTTATAGTGCATATTACTTTTAACTTT", "gcPBM binding intensity (ln)": 8.41}, {"sequence": "AAATAATATTGAAAAGTGCATATTTTTGTTGATATA", "gcPBM binding intensity (ln)": 8.42}, {"sequence": "ACATATCGGGTGCATTAACACACATTTATTTGAATA [CACACA_site8736]", "gcPBM binding intensity (ln)": 11.6}, {"sequence": "AAAAAAAAATACATATGTACTTATGTATAATGTTGT [XGTACX_site8104]", "gcPBM binding intensity (ln)": 7.14}, {"sequence": "AAAAAATAAGATTGTACACACATAAATTCTTTGTCA [CACACA_site2089]", "gcPBM binding intensity (ln)": 6.85}, {"sequence": "TATATAACATATGGGACACACATGCAACTGTTATAT [CACACA_site3792]", "gcPBM binding intensity (ln)": 7.19}, {"sequence": "CTTTCGGTTGGAGAGGTGCGCTTCTCCTTTATAATA", "gcPBM binding intensity (ln)": 11}, {"sequence": "TCTTTTTTAAATAAAAGTACAAAAAAAAATAAAAAA [XGTACX_site2670]", "gcPBM binding intensity (ln)": 6.93}, {"sequence": "TTTATATATTATTAATGTACAAAATTTTTATTGCAT [XGTACX_site3329]", "gcPBM binding intensity (ln)": 6.96}, {"sequence": "AGACAATTTTTTAGTACACACATATAGATATATAAA [CACACA_site6832]", "gcPBM binding intensity (ln)": 7.39}, {"sequence": "AAAAAAAAAAAAAACACACACACACGCACATATACA [CACACA_site7288]", "gcPBM binding intensity (ln)": 7.66}, {"sequence": "TAAAAGAAATAAGGTGCACACATATACATATATATA [CACACA_site8037]", "gcPBM binding intensity (ln)": 11.8}, {"sequence": "TGTTAAAAAATGGATGCACACATTAAATAAAAAGTA [CACACA_site1660]", "gcPBM binding intensity (ln)": 8.9}, {"sequence": "CATACACAAGAAAATTCACACACACCCATATATATA [CACACA_site9288]", "gcPBM binding intensity (ln)": 7.73}, {"sequence": "AAGATTAGGTTAATTAGTACTTATTATATTGTAATG [XGTACX_site3653]", "gcPBM binding intensity (ln)": 6.85}, {"sequence": "TATAACTTTTATAGGTGTACCCAATATTATATATAG [XGTACX_site7673]", "gcPBM binding intensity (ln)": 6.97}, {"sequence": "AAAAATAAATATATATGTACACATATGTATACAATA [XGTACX_site4692]", "gcPBM binding intensity (ln)": 7.03}, {"sequence": "ATCGGTAATATTAACACACACATTTATTTATATTTA [CACACA_site6638]", "gcPBM binding intensity (ln)": 7.01}, {"sequence": "TATTTTAACATTAGGTGTACATACAAAAATAAAAAT [XGTACX_site8577]", "gcPBM binding intensity (ln)": 7.37}, {"sequence": "TATAGATAAGAATATGCACACATTTTATTTTTTTTT [CACACA_site1982]", "gcPBM binding intensity (ln)": 7.16}, {"sequence": "ATAAAAAGGAGACACACACACACACGCATATTTATA [CACACA_site6551]", "gcPBM binding intensity (ln)": 7.08}, {"sequence": "TAATATAAAGGAAAAGAAAAGAAAAGAATATACAAT [CACACA_negctrl_site1369]", "gcPBM binding intensity (ln)": 6.69}, {"sequence": "ATTATAAAAGAATTTTTTTTTATTTCATTAAAATAT [CACACA_negctrl_site1137]", "gcPBM binding intensity (ln)": 6.57}, {"sequence": "AATCATAAACATTATGCACACAAAAATAAAAAAAAA [CACACA_site8289]", "gcPBM binding intensity (ln)": 7.36}, {"sequence": "GTATGAAAAAAAATATGTACACATATATATTTGGTA [XGTACX_site6309]", "gcPBM binding intensity (ln)": 7.07}, {"sequence": "AGGAATATAAAGTGCACACATAATTTGGGGGCAAAA [CACACA_site258]", "gcPBM binding intensity (ln)": 11.7}, {"sequence": "TTAAAGTTACATTCGACACACACATAACAACTAAAT [CACACA_site9130]", "gcPBM binding intensity (ln)": 7.1}, {"sequence": "CATTTATATAAAGAATGTACACACAGAAATGCACAC [XGTACX_site4718]", "gcPBM binding intensity (ln)": 8.37}, {"sequence": "ACTATTTTCTTCAAAACATGCACCACATAAACATAA [TGCATGCA_site200]", "gcPBM binding intensity (ln)": 10.5}, {"sequence": "TAAAAAAAAACATATACACACAAAAACGTACACATA [CACACA_site1354]", "gcPBM binding intensity (ln)": 7.29}, {"sequence": "AAAAAAAAAAAAAGTGCACACGATTTAAGGCCTATA [CACACA_site2823]", "gcPBM binding intensity (ln)": 10.9}, {"sequence": "AGAAAAATAAACAAATGTACAAATTATTACTATATA [XGTACX_site1087]", "gcPBM binding intensity (ln)": 6.8}, {"sequence": "ATGTTTTAATGAGGTTTGCACTATATTTTAATGAAC", "gcPBM binding intensity (ln)": 8.64}, {"sequence": "CTCATAGTTGGGTGCACACAAAAAATTAAAAAAATA [CACACA_site3032]", "gcPBM binding intensity (ln)": 12.3}, {"sequence": "GTTACTGCATACATAACACACATATTCAAAACCCAT [CACACA_site5856]", "gcPBM binding intensity (ln)": 7.13}, {"sequence": "CACCCGCACGTATTTGCACACATTGCCACGTAATTA [CACACA_site5786]", "gcPBM binding intensity (ln)": 7.76}, {"sequence": "AAAAAAAAAACATACACACACACAAATATTTATATA [CACACA_site437]", "gcPBM binding intensity (ln)": 6.94}, {"sequence": "TATTATATATATGCACGTACAAAAATAATAAAGGTA [XGTACX_site3506]", "gcPBM binding intensity (ln)": 7.71}, {"sequence": "AAAAAAAAAAAAAAAGTGCACAGTCGTTTTAAAAAA [GTGCAC_site9848]", "gcPBM binding intensity (ln)": 10.7}, {"sequence": "TGTACGAGTCGTAGAGTGCAGTCTGGAGAAAAGTAC [GTGCAC_site9683]", "gcPBM binding intensity (ln)": 8.91}, {"sequence": "CGCGCACCCAGACACACACACACACCGATATATATA [CACACA_site8687]", "gcPBM binding intensity (ln)": 10.6}, {"sequence": "TCGAATATCTTATAGGTGCATCATAAATACATATGT", "gcPBM binding intensity (ln)": 10.8}, {"sequence": "CTATTAAAAAAATTATGTACACAACGTCTCTATATA [XGTACX_site4813]", "gcPBM binding intensity (ln)": 7.01}, {"sequence": "TATATATCAATATTTACACACATGCGCCCACATAAA [CACACA_site7185]", "gcPBM binding intensity (ln)": 7.57}, {"sequence": "AAAAAAAAAAATTAAAGTACAAAAATATTAAAAATA [XGTACX_site6517]", "gcPBM binding intensity (ln)": 6.8}]}]}
